The results in this text go back to PubChem BioAssay.

Active and inactive are the calls of the source.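 Rule for the calls, unless noted: active = visual image review flags a hit and inhibition of aggregation exceeds 20%; inconclusive = visual hit but inhibition at or below 20%; inactive = no hit on visual image review.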

The first assay in a line: inhibitors of TNFa-induced NFkB p65 translocation, primary screen, imaging, HUVEC, MLSMR starter and 10KST1 sets (AID 438;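 active = inhibition above 20% together with a positive visual image hit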;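 note: compound added about 3h40 before a 20 min TNFalpha stimulation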;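 for inhibition: signal is the nuclear over cytoplasmic p65 intensity ratio per well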). As to conditions: HUVEC TNFa-induced p65 nuclear translocation; cell count: measured here: nuclei count (cytotoxicity indicator), at 2.08 µM; inhibition: at 2 µM, stronger effect = higher value, 0% TNFa-plus-vehicle, 100% no-TNFa wells.
For `COc1ccc(NC(=O)CN(c2cc(C)cc(C)c2)S(=O)(=O)c2c(C)noc2C)cc1OC`, the inhibition is -1.7% (inactive) and the cell count was 753.

As for `COc1cccc(NC(=O)N[C@@H](Cc2ccccc2)C(=O)O)c1`, the cell count stood at 565 and the inhibition was -9.8% (inactive).

In the case of `COc1cccc(C2=Nn3c(nnc3-c3ccccc3O)SC2)c1`, the cell count is 436 and the inhibition is 3.4% (inactive).

With `CC(=O)C1=C(C)Nc2ncnn2C1c1cccc(OCc2ccccc2)c1` (stereo unspecified), the inhibition is 0% (inactive) and the cell count came to 610.

As to `O=C1C(C=NCCCn2ccnc2)=C(O)c2ccccc21`, the inhibition is 5.8% (inactive) and the cell count was found to be 422.

Turning to `CS(=O)(=O)NCC(c1cccnc1)N1CCN(c2ccc(F)cc2)CC1` (stereo unspecified), the inhibition was -10.2% (inactive) and the cell count is 250.

As to `CN(C)c1nc(Oc2ccc(=O)n(C)n2)nc(N2CCOCC2)n1`, the cell count was found to be 306 and the inhibition is 0.5% (inactive).

Regarding `O=C(Nc1ccc(N2CCOCC2)cc1)c1cc2ccccc2o1`, the cell count turned out to be 775 and the inhibition is -1.9% (inactive).

Consider `Cn1nnnc1SCC(=O)NC1CCCCC1`, for which the cell count amounted to 228 and the inhibition is 3.4% (inactive).

`CCn1nc(CC(=O)Nc2nnc(CC(=O)N3CCCCC3)s2)c2ccccc2c1=O`: the cell count worked out at 385 and the inhibition was 0.2% (inactive).

On to `c1ccc(C(Cc2nc(-c3ccccn3)no2)c2ccccc2)cc1`, for which the cell count was found to be 337 and the inhibition is -8% (inactive).

As for `COCCNC(=O)CCc1nc(-c2ccccc2)no1`, the inhibition was -5% (inactive) and the cell count was determined as 294.

Take `CC1(C)CC(=O)N(CC(=O)NCc2ccccc2)c2ccccc2S1(=O)=O`: the inhibition is -1.7% (inactive) and the cell count stood at 807.

In the case of `CCN1C(=O)Cc2cc(S(=O)(=O)N3CCOCC3)ccc21`, the inhibition was -2.9% (inactive) and the cell count worked out at 675.

As to `COc1cc2c(C#N)c(N3CCOCC3)nc(N)c2c(N)n1`, the cell count was found to be 694 and the inhibition is -7.8% (inactive).

With `Cc1ccc(S(=O)(=O)N2CCCC2C(=O)OCc2nc3ccccc3s2)cc1` (stereo unspecified), the inhibition was -1.1% (inactive) and the cell count was found to be 459.

In the case of `COC(=O)CNC(=O)COC(=O)c1cc(Cl)cc(Cl)c1N`, the inhibition is 4.7% (inactive) and the cell count turned out to be 473.

Take `CCCCn1c(=O)[nH]c(=O)c2c1nc(-c1ccncc1)n2CCOC`: the inhibition was -15.4% (inactive) and the cell count is 542.

As to `O=C(CCn1c(=O)oc2ccccc21)N1CCCCCC1`, the inhibition was -23.3% (inactive) and the cell count amounted to 776.

For the molecule `Cc1cc(C)n(-c2cc(N3CCOCC3)nc(-c3ccccc3)n2)n1`, the cell count is 323 and the inhibition is -14% (inactive).

For the molecule `CCOC(=O)C1=C(NC#N)OC(C)=C(C)C1c1ccc(O)cc1` (stereo unspecified), the inhibition is 1% (inactive) and the cell count was 276.

With `CCOc1cc(-c2nc(-c3ccccc3OC)no2)cc(OCC)c1OCC`, the inhibition is 7.7% (inactive) and the cell count was 575.

Consider `COc1ccc(-n2nnnc2SCC(=O)N2CCOCC2)cc1`, for which the inhibition was 2.8% (inactive) and the cell count came out at 788.

Take `COc1cc(NC(=O)C(C)Oc2ccccc2)c(C(=O)O)cc1OC` (stereo unspecified): the cell count was found to be 622 and the inhibition was -1.5% (inactive).

A short description of a further assay: inhibitors of mutant huntingtin aggregation, primary screen, imaging, exon1htt(103Q)mCFP cells, high-content imaging (AID 483).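 For nuclei count: percent of the per-plate median nuclei count of sample wells.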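 Note: compound exposure lasted 3 days before fixation.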 As to conditions: exon1htt(103Q)mCFP cell line, aggregate imaging, at 2 µM; inhibition of aggregation: stronger effect = higher value; nuclei count: measured here: cell count, toxicity.
On to `c1ccc(-n2ncc3c(N4CCCCC4)ncnc32)cc1`, for which the nuclei count is 108% and the inhibition of aggregation is -2.1% (inactive).

In the case of `CCCCn1cnc2c1c(=O)n(C)c(=O)n2C`, the nuclei count came to 101% and the inhibition of aggregation is 25.6% (inactive).

For the molecule `CCOC(=O)C1=C(C)Nc2nnnn2C1c1ccc(OC)c(Br)c1` (stereo unspecified), the inhibition of aggregation is -8.3% (inactive) and the nuclei count is 94.6%.

Consider `Cc1ccc(S(=O)(=O)Nc2nc3ccccc3nc2NCc2ccco2)cc1`, for which the inhibition of aggregation was -2% (inactive) and the nuclei count turned out to be 103%.

With `CCOC(=O)c1ccc2ncc(C(=O)OCC)c(NCCN(C)C)c2c1`, the inhibition of aggregation is -5.5% (inactive) and the nuclei count stood at 94%.

Take `N#Cc1c2n(c(=S)n(-c3ccccn3)c1=O)CCCCC2`: the nuclei count turned out to be 111% and the inhibition of aggregation was -14.8% (inactive).

On to `Cc1ccc2nc(-c3ccc4c(c3)OCCO4)cc(C(=O)O)c2c1`, for which the inhibition of aggregation was -4.5% (inactive) and the nuclei count was 111%.

For `N#Cc1c(N)c(C(=O)c2ccccc2)n2c1CCCC2`, the nuclei count came to 86.4% and the inhibition of aggregation is -10.6% (inactive).

Turning to `COCCn1c(COc2ccc(Cl)cc2)nnc1SCC(N)=O`, the nuclei count is 93.8% and the inhibition of aggregation is 7.6% (inactive).

On to `CC1Cc2ccccc2N1S(=O)(=O)c1cccc(C(=O)OCC(=O)NC2CCS(=O)(=O)C2)c1` (stereo unspecified), for which the nuclei count stood at 103% and the inhibition of aggregation is 6.3% (inactive).

In the case of `C=CCn1c(SCC(=O)NC2CCCCC2)nnc1-c1sc(N)nc1C`, the inhibition of aggregation is -12.7% (inactive) and the nuclei count stood at 101%.

As to `Cc1ccc(CSc2nc3c(c(=O)[nH]2)CCC3)cc1`, the inhibition of aggregation was -3.3% (inactive) and the nuclei count was determined as 103%.

Consider `Cc1nnc(NC(=O)c2ccco2)s1`, for which the inhibition of aggregation was -21.8% (inactive) and the nuclei count was 107%.

In the case of `CCN(CC)c1ccc2cc(NC(=O)CCC(=O)O)c(=O)oc2c1`, the inhibition of aggregation is -6.8% (inactive) and the nuclei count is 95%.

As to `CCCCC(=O)NCCc1ccc(S(N)(=O)=O)cc1`, the inhibition of aggregation was 1.1% (inactive) and the nuclei count was 101%.

Turning to `COc1ccc(NC(=O)CN(c2cc(C)cc(C)c2)S(=O)(=O)c2c(C)noc2C)cc1OC`, the inhibition of aggregation is -15.7% (inactive) and the nuclei count worked out at 116%.

Take `COc1cccc(NC(=O)N[C@@H](Cc2ccccc2)C(=O)O)c1`: the nuclei count stood at 103% and the inhibition of aggregation was -6.9% (inactive).

Take `COc1cccc(C2=Nn3c(nnc3-c3ccccc3O)SC2)c1`: the nuclei count worked out at 99.4% and the inhibition of aggregation is 2.3% (inactive).

With `CC(=O)C1=C(C)Nc2ncnn2C1c1cccc(OCc2ccccc2)c1` (stereo unspecified), the nuclei count was 103% and the inhibition of aggregation is 2.1% (inactive).

Consider `O=C1C(C=NCCCn2ccnc2)=C(O)c2ccccc21`, for which the inhibition of aggregation is -8.1% (inactive) and the nuclei count amounted to 104%.

Turning to `CS(=O)(=O)NCC(c1cccnc1)N1CCN(c2ccc(F)cc2)CC1` (stereo unspecified), the nuclei count worked out at 33.8% and the inhibition of aggregation is 15.1% (inactive).

In the case of `CN(C)c1nc(Oc2ccc(=O)n(C)n2)nc(N2CCOCC2)n1`, the nuclei count turned out to be 93.3% and the inhibition of aggregation is 17.6% (inactive).

Turning to `O=C(Nc1ccc(N2CCOCC2)cc1)c1cc2ccccc2o1`, the nuclei count was 106% and the inhibition of aggregation is 7.2% (inactive).

For the molecule `Cn1nnnc1SCC(=O)NC1CCCCC1`, the inhibition of aggregation was 20% (inactive) and the nuclei count was 84.3%.

Consider `CCn1nc(CC(=O)Nc2nnc(CC(=O)N3CCCCC3)s2)c2ccccc2c1=O`, for which the nuclei count worked out at 104% and the inhibition of aggregation was 2.9% (inactive).

Regarding `c1ccc(C(Cc2nc(-c3ccccn3)no2)c2ccccc2)cc1`, the nuclei count was 110% and the inhibition of aggregation is 4% (inactive).

With `COCCNC(=O)CCc1nc(-c2ccccc2)no1`, the inhibition of aggregation is -9.3% (inactive) and the nuclei count is 103%.

Turning to `CC1(C)CC(=O)N(CC(=O)NCc2ccccc2)c2ccccc2S1(=O)=O`, the nuclei count was determined as 123% and the inhibition of aggregation was -7.8% (inactive).

Turning to `CCN1C(=O)Cc2cc(S(=O)(=O)N3CCOCC3)ccc21`, the inhibition of aggregation is -11.1% (inactive) and the nuclei count came out at 121%.

Turning to `COc1cc2c(C#N)c(N3CCOCC3)nc(N)c2c(N)n1`, the inhibition of aggregation is -18.2% (inactive) and the nuclei count is 117%.

Regarding `Cc1ccc(S(=O)(=O)N2CCCC2C(=O)OCc2nc3ccccc3s2)cc1` (stereo unspecified), the inhibition of aggregation was 4.3% (inactive) and the nuclei count stood at 116%.

As for `COC(=O)CNC(=O)COC(=O)c1cc(Cl)cc(Cl)c1N`, the nuclei count turned out to be 112% and the inhibition of aggregation was -2% (inactive).

For the molecule `CCCCn1c(=O)[nH]c(=O)c2c1nc(-c1ccncc1)n2CCOC`, the inhibition of aggregation was -7.3% (inactive) and the nuclei count turned out to be 107%.

Regarding `O=C(CCn1c(=O)oc2ccccc21)N1CCCCCC1`, the nuclei count stood at 123% and the inhibition of aggregation is -23.8% (inactive).

As to `Cc1cc(C)n(-c2cc(N3CCOCC3)nc(-c3ccccc3)n2)n1`, the nuclei count was determined as 105% and the inhibition of aggregation was -20.5% (inactive).

Consider `CCOC(=O)C1=C(NC#N)OC(C)=C(C)C1c1ccc(O)cc1` (stereo unspecified), for which the nuclei count was found to be 117% and the inhibition of aggregation is -12.7% (inactive).

In the case of `CCOc1cc(-c2nc(-c3ccccc3OC)no2)cc(OCC)c1OCC`, the nuclei count turned out to be 98.3% and the inhibition of aggregation is 0.8% (inactive).

For the molecule `COc1ccc(-n2nnnc2SCC(=O)N2CCOCC2)cc1`, the inhibition of aggregation is 9.1% (inactive) and the nuclei count came to 85.7%.

Take `COc1cc(NC(=O)C(C)Oc2ccccc2)c(C(=O)O)cc1OC` (stereo unspecified): the nuclei count turned out to be 108% and the inhibition of aggregation is -0.9% (inactive).

By inhibition is commonly meant the drop in the measured response relative to a control, in per cent.
